The structures appear in SMILES notation. The whole screen tested about 69,000 compounds, of which about 8,600 (12%) showed an effect of 50% or more. What follows is part of a selection rich in strong results, with near analogues and random picks from the rest.

Here are results for 103 compounds from ChEMBL document CHEMBL4513216, “Probing the Open Global Health Chemical Diversity Library for Multistage-Active Starting Points for Next-Generation Antimalarials” (ACS Infect Dis, 2020).

The assay concerns Plasmodium berghei. Description: Screen against P. berghei liver stage (PbLuc), transformed with Luciferase, at 10uM. The assay is classed as functional, HepG2. The following applies: tested at 10 uM.
Turning to `CCN(CCNC(=O)c1cccc(C)c1C)C1CC1`, the INHIBITION was -16%. Take `C1=C(c2c[nH]c3ncccc23)CCN(Cc2nnc(C3CC3)o2)C1`: the INHIBITION is recorded as 71.4%. Turning to `COC(=O)CSCc1noc(-c2ccc(C)cc2)n1`, the INHIBITION came out at 91.3%. Regarding `CCCNC(=O)Nc1cccc2c1CCN(S(C)(=O)=O)C2`, the INHIBITION stood at -9.48%. For `O=C1CCCC2=Nc3nonc3NC(c3ccccc3F)C12` (stereo not drawn) the value was 12.3%; for `CCN1CC[C@@]2(C(=O)N3CCCC3)CCN(S(C)(=O)=O)CC[C@@H]12`, -45.5%. In the case of `O=C(NCc1ccc(F)cc1)NCC1(N2CCOCC2)CCSC1` (stereo not drawn), the INHIBITION is reported as 40.5%. For `CN(C)Cc1nc2c(o1)CN(C(=O)c1ccncc1F)C2`, the INHIBITION was 24.9%. For the compound `Cc1ncnc2c1CCN(C(=O)Cc1ccccn1)CC2`, the INHIBITION is on record as 14.1%.

`COCCN1CCC(CN(Cc2ccncc2)C2CCC2)CC1`: the INHIBITION is on record as 43.7%.

As for `Cc1noc(CN(Cc2cccc(C#N)c2)Cc2ccco2)n1`, the INHIBITION was -9.82%. `NC(C(=O)N1CCSc2ccccc2C1)c1ccccc1` (stereo not drawn): the INHIBITION is -22.1%. `O=C(C1CC1)N1CCN(Cc2ccncc2)c2ncccc2C1`: the INHIBITION is listed as 5.56%. As for `N[C@@H]1CCC[C@@H](Oc2ccc(F)cc2Oc2ccccc2)[C@@H]1O`, the INHIBITION is recorded as 54.4%.

Consider `O=C(Nc1ncc[nH]1)c1cc(-c2cccnc2)n[nH]1`, for which the INHIBITION is on record as 57%. `Cc1noc(C(C)N(C)Cc2ccco2)n1` (stereo not drawn): the INHIBITION is -33.4%. As for `c1nc(NCC2(N3CCOCC3)CCSC2)c2sccc2n1` (stereo not drawn), the figure is 91.1%; as for `Cc1nc(NC2CCCC2)cc(C2CCN2C(=O)c2cnn(C)c2)n1` (stereo not drawn), 0.301%; as for `COc1ccccc1C(=O)Nc1c(F)c(C(=O)NC2CCCC2)nn1C`, 4.48%.

Take `COc1ccccc1N1CCN(C(=O)NC(C)c2nncn2C)CC1` (stereo not drawn): the INHIBITION amounted to 9.14%. Regarding `COc1c(C2CCCN2Cc2cccc(C(N)=O)c2)c(C)nn1C` (stereo not drawn), the INHIBITION is listed as -11.4%. `CCCn1ncc(C(=O)N2CCN(C3CCCC3)CC2)c1C`: the INHIBITION worked out at -39.2%.

For `COC(=O)c1cccc(C(=O)N2CCN(c3cc(Cl)ccc3C)CC2)n1`, the INHIBITION was 66.4%. As for `COc1ccccc1OCCNS(=O)(=O)N1CCOCC1`, the figure is 58.4%. With `COCCCNc1nccc(-c2c[nH][nH]c2=O)n1`, the INHIBITION came to 15.2%. Take `COCc1noc(CNc2nc(C3CCCC3)nc3c2CCNCC3)n1`: the INHIBITION was found to be -52.2%. For the compound `CN1CCCC2(CCN(C(=O)Cn3ncc4ccccc4c3=O)C2)C1=O` (stereo not drawn), the INHIBITION worked out at 21.2%.

For `CCSCCC(C)N(C)C(=O)c1cc(C)no1` (stereo not drawn), the INHIBITION is reported as 55.2%.

On to `Cc1ccc2c(c1)c(CNC(=O)C1CC(=O)N(C3CCCC3)C1)nn2C` (stereo not drawn), for which the INHIBITION is 38.5%.

Regarding `CN(C)CCCNC(=O)c1cc(Cl)ccc1Cl`, the INHIBITION worked out at 4.93%. As to `Cn1cc(CN2C[C@H]3CCC[C@@]3(COc3ccccn3)C2)cn1`, the INHIBITION is 67.5%. For `CCN1CC(CN(C)Cc2nc(-c3ccc(C)o3)oc2C)CC1=O` (stereo not drawn), the INHIBITION was 34.2%. As for `COC(=O)NCC(=O)N1CCCn2nc(CN3CC[C@H](F)C3)cc2C1`, the INHIBITION stood at 59.1%. Take `CCCn1c(N2CCCCC2)nc2c(C)nn(C)c2c1=O`: the INHIBITION is 35.9%. For `O=C(CNc1cc(-n2cnnn2)ccc1F)NCc1ccccc1`, the INHIBITION was found to be 53.4%. For the compound `CN(C)Cc1cc(=O)n2c(n1)CN(C(=O)c1ccc[nH]1)CCC2`, the INHIBITION turned out to be 32.1%. Consider `Cn1cc(CC2CCN(C(=O)NCc3cccc(C(N)=O)c3)C2)cn1` (stereo not drawn), for which the INHIBITION was -51.705%.

Take `CN1CCCC(C(=O)N2CCC(Oc3ncccn3)CC2)C1` (stereo not drawn): the INHIBITION is given as 30.5%. `CCC(O)CN1CCN(C(=O)CN(C)c2ccc(Cl)cn2)CC1` (stereo not drawn): the INHIBITION is on record as 3.03%.

Consider `COc1ccc(Cl)cc1CS(=O)(=O)Cc1nc(C2CC2)no1`, for which the INHIBITION is reported as -3.96%. Regarding `OC1(CNCCN2CCc3ccccc32)CNCCOC1` (stereo not drawn), the INHIBITION is listed as 36.1%. `CNC(=O)c1cn[nH]c1C1(C)CCCN(CC2(O)CCCCC2)C1` (stereo not drawn): the INHIBITION is listed as 29.2%. As for `CN1CCCN(c2cnn(Cc3ccncc3)c(=O)c2)CC1`, the INHIBITION worked out at 54.8%.

Regarding `Clc1cccc(CNc2cnn(CCN3CCCCC3)c2)c1`, the INHIBITION is given as 21.2%. For `c1cnc(N2CCCC3(CCN(c4ncccn4)C3)C2)nc1` (stereo not drawn), the INHIBITION is recorded as 44.8%. For `COc1cc(N2CC[C@@H](O)[C@@H]2Cc2cccnc2)ncn1`, the INHIBITION is 85.8%.

For the compound `Cc1ccc(C2CCCCCN2Cc2cn(C)nc2C)s1` (stereo not drawn), the INHIBITION is reported as 27.6%. On to `Cn1cncc1-c1nnc([C@H]2CCN(CC(C)(C)C)C2)o1`, for which the INHIBITION is 57.4%. In the case of `COc1ccc(-n2ncc(C(C)NC3Cc4ccccc4C3)c2C)cc1` (stereo not drawn), the INHIBITION was found to be 63.8%.

Take `COc1ccc(CS(=O)(=O)CC(=O)NCC2CC2)cc1F`: the INHIBITION is given as 19%. Regarding `Cc1cc(C)c(N(CC(O)CNCc2ccccc2)S(C)(=O)=O)c(C)c1` (stereo not drawn), the INHIBITION is 35.1%. In the case of `COCCN1CCCC2(CCN(c3nc(C)nc4ccsc34)C2)C1=O` (stereo not drawn), the INHIBITION turned out to be 41.8%. As for `CC(C)(C)c1ncc(C(=O)NC(C(N)=O)c2ccccc2)s1` (stereo not drawn), the INHIBITION is listed as 3.15%. For `Cc1cccc(=O)n1CCCNc1nc(N(C)C)nc2c1CCNC2`, the INHIBITION is reported as 10.9%.

In the case of `O=C(c1ccccn1)N1CCc2c(nc(-c3ccncc3)[nH]c2=O)C1`, the INHIBITION is given as -12.1%. With `Cn1ncc2c(=O)[nH]c(CN3CCCC3c3cccc(F)c3)nc21` (stereo not drawn), the INHIBITION worked out at -29.9%. Turning to `OCC1CCCN1c1cc(NCc2cccnc2)ncn1` (stereo not drawn), the INHIBITION was -7.35%. On to `CC(C)c1noc(CCCC(=O)N2CCN(Cc3cccnc3)CC2)n1`, for which the INHIBITION was -40.2%.

`Fc1cnc(N2CC[C@@H]3O[C@H](COCc4ccccn4)CC[C@@H]32)nc1`: the INHIBITION is listed as -21.7%. Regarding `COc1ncc(NS(=O)(=O)c2cccc(C)c2)c(OC)n1`, the INHIBITION is on record as 34.6%.

Consider `O=C(c1ccncc1)N1CCC2(CC1)CCN(C(=O)c1cccnc1)C2`, for which the INHIBITION is 53.9%. Consider `CC(C)(C)c1ccc(C2(C(=O)NCCCS(C)(=O)=O)CC2)cc1`, for which the INHIBITION is given as 43.5%. Consider `Cc1nnc2n1CCN(Cc1csc(COc3ccccc3)n1)C2`, for which the INHIBITION is recorded as -0.113%.

Regarding `CS(=O)(=O)Nc1ccn(Cc2cccc(Cl)c2)n1`, the INHIBITION came out at 22.6%. Regarding `O=C(c1cccs1)N1CC[C@@H](N2CCOCC2)[C@@H]1Cc1ccccc1`, the INHIBITION was determined as 19.4%. Turning to `O=C(NCCc1cnccn1)c1ccc(S(=O)(=O)NC2CCC2)cc1`, the INHIBITION is 40.3%.

On to `Cc1ccnn1CC(=O)N(C)Cc1ccc(-n2cccn2)cc1`, for which the INHIBITION is reported as 21.8%. Turning to `CC1CCN(C(=O)c2cc(NC(=O)c3ccccc3)n(C)n2)CC1`, the INHIBITION is given as 26.4%. As for `Cc1nnc(SCc2cccc(F)c2)n1CC(N)=O`, the figure is 20.9%. Turning to `O=C(O)c1cc(NS(=O)(=O)c2ccc(Cl)s2)ccc1N1CCOCC1`, the INHIBITION is 20%.

In the case of `O=C(NCC1CCN(Cc2cc3ccccc3[nH]2)C1)C1CCCCC1` (stereo not drawn), the INHIBITION is 54.1%. For `COc1cccc(CN(C)Cc2c(C)noc2C)c1OC`, the INHIBITION came out at -6.61%.

On to `Cc1nc(Nc2cnccn2)cc(C2CCN(c3ncccn3)C2)n1` (stereo not drawn), for which the INHIBITION turned out to be -17.7%. With `CC(C)Cc1nc(CN2CCOC(Cn3cccn3)C2)no1` (stereo not drawn), the INHIBITION is listed as 28.8%. As for `CN(C(=O)CCNC(=O)NC1CCCCC1)c1ccccc1`, the figure is 27.6%; as for `Cc1ccsc1CNC1CCCc2c1cnn2C` (stereo not drawn), -2.19%.

For `Cc1ccc(N2CCC(c3[nH]ncc3Cc3ccccc3)CC2)nn1`, the INHIBITION came to 49.2%.

Take `CC(=O)NCC(=O)N1CCOC2(CCCN(c3ccc(C)nn3)C2)C1` (stereo not drawn): the INHIBITION was 8.74%. On to `Cn1nc(C#N)c2c1CN(C(=O)c1cccnc1)CCC2`, for which the INHIBITION worked out at 9.3%. `CNC(=O)CN1C(=O)CN(C(=O)COC)CCC(OC)c2ccccc21` (stereo not drawn): the INHIBITION is 48.7%.

For the compound `CC(C)COC(C)C(=O)NCCNS(C)(=O)=O` (stereo not drawn), the INHIBITION amounted to 2.29%.

For the compound `Cn1nc(C2CCCN(Cc3ccc(F)c(F)c3)C2)c2nccnc21` (stereo not drawn), the INHIBITION was 54.4%.

On to `Cn1ccnc1-c1nc(N2CCCCC2)ncc1-c1ccccc1F`, for which the INHIBITION is 54.8%. As for `CC(C)Cn1cnc(S(=O)(=O)NCCc2nnc3ccccn23)c1`, the figure is 12%; as for `Cc1csc([C@@H]2C[C@@H]3CCN(C(=O)c4cccn4C)C[C@H]3O2)n1`, 50.7%; as for `C[C@@H]1CN(Cc2cccnc2)C[C@]12CCN(CCN1CCCC1)C2=O`, 37.1%. Take `CC(C)n1cc(C(=O)NCCCn2ccnc2)c2n[nH]c(=O)c-2c1`: the INHIBITION came to -7.57%.

For `CC(C)c1nnc(C2CCN(CC(=O)Nc3cccnc3)CC2)o1`, the INHIBITION is on record as -39.2%. As for `O=C(Nc1nncs1)N1CCC(c2ccc(O)cc2)CC1`, the INHIBITION turned out to be -1.45%. For `Cc1ncc2c(n1)CCN(CCCc1nc3ccccc3o1)C2` the value was -65.2%. On to `CC(C)C(C)N(Cc1cnc2ccccc2n1)Cc1ccco1` (stereo not drawn), for which the INHIBITION is 47%.

For the compound `CC(C)C(C)(C#N)NC(=O)CN1CCC(c2ccnn2CCO)CC1` (stereo not drawn), the INHIBITION is -1.14%. Take `CN(C)C(=O)N1CC[C@@H](O)[C@@H]1Cc1cnn(C)c1`: the INHIBITION is recorded as 19.5%. Turning to `CN(C)CC(=O)N1Cc2nnn(C)c2C(COCc2ccccn2)C1` (stereo not drawn), the INHIBITION is given as -27.9%. In the case of `COCCCN1CCN([C@@H]2c3ccccc3C3(CCNCC3)[C@H]2O)CC1`, the INHIBITION came to 58.1%. As for `COc1ccccc1CCNS(=O)(=O)N1CCOCC1`, the INHIBITION is recorded as 8.38%. For `c1ccc(Cn2cc(CNCC3CNc4ccnn4C3)cn2)cc1` (stereo not drawn) the value was 9.54%; for `O=C(c1ccc[nH]1)N1CCn2cc(Cn3cncn3)nc2C1`, 10.8%. For `Cc1cccc(CCC(=O)N2CCOCC2c2c(C)n[nH]c2C)c1` (stereo not drawn) the value was -2.53%. `CN(C)C(=O)c1ccc(NCCNc2ccc3ccccc3n2)nc1`: the INHIBITION worked out at 8.13%. Consider `O=C(NC1CC1)N1CCC2(CC1)C(=O)NCCN2Cc1ccccc1`, for which the INHIBITION is 30.9%. As for `CC(C(=O)Nc1ccc(N2CCCC2)nc1)n1cncn1` (stereo not drawn), the figure is 56.1%; as for `CCN1CC(=O)NCC12CCN(C(=O)c1ccco1)C2` (stereo not drawn), 1.34%.
